{
  "source": "PubChem BioAssay (Tox21)",
  "note": "Inconclusive results are not listed. Calls of active or inactive are those of the source. Calls come from the whole dose curve; as a rule, active = well fitted activation curve with a large enough effect in the signal ratio in the repeat runs (not every such curve was filed as active); inconclusive = weak or mixed curves, or effect the other way; inactive = no such curve, though single readings can be large or run the other way; the % refers to the signal ratio.",
  "data": [
    {"molecular_target": "Peroxisome proliferator-activated receptor gamma (Homo sapiens) (UniProt P37231)", "sequence (P37231 whole entry, looked up)": "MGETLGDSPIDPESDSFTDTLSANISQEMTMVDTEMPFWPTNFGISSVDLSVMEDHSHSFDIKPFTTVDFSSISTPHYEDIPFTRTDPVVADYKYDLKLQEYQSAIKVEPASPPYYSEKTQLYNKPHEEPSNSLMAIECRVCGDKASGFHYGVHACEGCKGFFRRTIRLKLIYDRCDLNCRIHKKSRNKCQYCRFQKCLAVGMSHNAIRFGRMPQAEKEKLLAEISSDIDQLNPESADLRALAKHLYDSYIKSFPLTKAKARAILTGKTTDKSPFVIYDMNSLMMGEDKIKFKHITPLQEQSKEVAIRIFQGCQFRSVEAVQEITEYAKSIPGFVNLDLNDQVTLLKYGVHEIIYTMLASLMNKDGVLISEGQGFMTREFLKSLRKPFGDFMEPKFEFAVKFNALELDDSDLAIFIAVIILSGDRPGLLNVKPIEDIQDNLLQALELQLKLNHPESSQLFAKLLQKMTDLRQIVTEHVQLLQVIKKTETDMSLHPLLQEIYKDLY", "test": "qHTS assay to identify small molecule agonists of the peroxisome proliferator-activated receptor gamma (PPARg) signaling pathway (AID 743094)", "details": "HEK293H PPARg-UAS-bla, beta-lactamase FRET ratio, 17 h; series mostly up to 57 µM", "from_the_text": "U.S. Tox21 Program National Center for Advancing Translational Sciences [NCATS] NIH Chemical Genomics Center [NCGC] U.S. Environmental Protection Agency [EPA] National Institutes of Environmental Health Sciences [NIEHS] National Toxicology Program [NTP] U.S. Food and Drug Administration [FDA] Tox21 Assay Overview: The peroxisome proliferator-activated receptors (PPARs) are lipid-activated transcription factors of the nuclear receptor superfamily with three distinct subtypes namely PPAR alpha, PPAR delta (also called PPAR beta) and PPAR gamma (PPARg). All these subtypes heterodimerize with Retinoid X receptor (RXR) and these heterodimers regulate transcription of various genes. PPAR-gamma receptor (glitazone receptor) is involved in the regulation of glucose and lipid metabolism. To identify the compounds that activate PPAR-gamma signaling, GeneBLAzer PPAR gamma UAS-bla HEK293H cell line (Invitrogen, Carlsbad, CA, USA) containing a beta-lactamase reporter gene under control of the control of an upstream activator sequence (UAS) stably integrated into HEK293H cells was used to screen Tox21 compound library.\nTox21 Assay Protocol Summary: PPARg-bla cells were dispensed at 3000 cells/6uL/well in 1536-well black wall/clear bottom plates using a Multidrop Combi (Thermo Fisher Scientific, Waltham, MA) dispenser. After the assay plates were incubated at 37C and 5% CO2 for 5 h, 23 nL of compounds dissolved in DMSO, positive controls or DMSO only was transferred to the assay plate by a Pintool station (Kalypsys, San Diego, CA). The assay plates were incubated at 37C for 17 h. After 1 uL of LiveBLAzerTM B/G FRET substrate was added using a Bioraptr Flying Reagent Dispenser (FRD) workstation (Beckman Coulter, Indianapolis, IN, USA), the plates were incubated at room temperature for 1 h, and fluorescence intensity was measured by an Envision plate reader (PerkinElmer, Shelton, CT).", "values": [
      {"smiles": "CCC/C=C/C=O", "outcome": "inactive"},
      {"smiles": "O=C1CCc2ccccc2O1", "outcome": "inactive"},
      {"smiles": "CCCCCCCCCCCCO", "outcome": "inactive"},
      {"smiles": "c1ccc2ncccc2c1", "outcome": "inactive"},
      {"smiles": "c1ccc2c(c1)ccc1ncccc12", "outcome": "inactive"},
      {"smiles": "Nc1ccc(O)c(N)c1", "outcome": "inactive"},
      {"smiles": "Cc1ccc2c(c1)C(=O)OC2=O", "outcome": "inactive"},
      {"smiles": "CC1(C)NC(=O)N(c2ccc([N+](=O)[O-])c(C(F)(F)F)c2)C1=O", "outcome": "inactive"},
      {"smiles": "CC(=O)[C@@]1(O)CC[C@H]2[C@@H]3C[C@H](C)C4=CC(=O)C=C[C@]4(C)[C@@]3(F)[C@@H](O)C[C@@]21C", "outcome": "inactive"},
      {"smiles": "COc1ccc2nc(N)sc2c1", "outcome": "inactive"},
      {"smiles": "C[N+](C)(C)CCO", "outcome": "inactive"},
      {"smiles": "COC(=O)C(C)Oc1ccc(Oc2ncc(C(F)(F)F)cc2Cl)cc1", "note": "(stereo not given)", "outcome": "inactive"},
      {"smiles": "Cc1ccc([N+](=O)[O-])c(C)c1", "outcome": "inactive"},
      {"smiles": "O=C(O)c1ccc(O)cc1", "outcome": "inactive"},
      {"smiles": "CCC(Cc1c(I)cc(I)c(N)c1I)C(=O)O", "note": "(stereo not given)", "outcome": "inactive"},
      {"smiles": "CCCCCC=O", "outcome": "inactive"},
      {"smiles": "OC[C@@H](O)[C@@H](O[C@@H]1O[C@H](CO)[C@H](O)[C@H](O)[C@H]1O)[C@H](O)[C@@H](O)CO", "outcome": "inactive"},
      {"smiles": "C[C@]12C=CC(=O)C=C1CC[C@H]1[C@@H]3C[C@@H](O)[C@](O)(C(=O)CO)[C@@]3(C)C[C@H](O)[C@@]12F", "outcome": "inactive"},
      {"smiles": "CCc1cccc2c3c([nH]c12)C(CC)(CC(=O)O)OCC3", "note": "(stereo not given)", "outcome": "inactive"},
      {"smiles": "CC(C)[C@@H]1CC[C@@H](C)CC1=O", "outcome": "inactive"},
      {"smiles": "COc1ccc(C(=O)c2ccccc2O)c(O)c1", "outcome": "inactive"},
      {"smiles": "Clc1ccc(Sc2cc(Cl)c(Cl)cc2Cl)cc1", "outcome": "inactive"},
      {"smiles": "CCCCCC1C(=O)CCC1CC(=O)OC", "note": "(stereo not given)", "outcome": "inactive"},
      {"smiles": "CC(C)=CCO", "outcome": "inactive"},
      {"smiles": "Cc1ccc(/C(=C\\CN2CCCC2)c2ccccn2)cc1", "outcome": "inactive"},
      {"smiles": "c1ccc2cc3ccccc3cc2c1", "outcome": "inactive"},
      {"smiles": "C/C=C/C(=O)N(CC)c1ccccc1C", "outcome": "inactive"},
      {"smiles": "C=CC(C)(O)CCC=C(C)C", "note": "(stereo not given)", "outcome": "inactive"},
      {"smiles": "CCC(=O)O[C@H]1[C@H](O[C@@H]2[C@@H](C)[C@H](O[C@H]3C[C@@](C)(OC)[C@@H](O)[C@H](C)O3)[C@@H](C)C(=O)O[C@H](CC)[C@@](C)(O)[C@H](O)[C@@H](C)C(=O)[C@H](C)C[C@@]2(C)O)O[C@H](C)C[C@@H]1N(C)C", "outcome": "inactive"},
      {"smiles": "Nc1cc(Cl)c(N)c(Cl)c1", "outcome": "inactive"},
      {"smiles": "C1CN(SSN2CCOCC2)CCO1", "outcome": "inactive"},
      {"smiles": "CC1(C)O[C@@H]2C[C@H]3[C@@H]4C[C@H](F)C5=CC(=O)C=C[C@]5(C)[C@@]4(F)[C@@H](O)C[C@]3(C)[C@]2(C(=O)CO)O1", "outcome": "inactive"},
      {"smiles": "CC(C)(C)c1cccc(C(C)(C)C)c1O", "outcome": "inactive"},
      {"smiles": "CC(C)[N+](C)(CCOC(=O)C1c2ccccc2Oc2ccccc21)C(C)C", "outcome": "inactive"},
      {"smiles": "OC[C@H]1O[C@@H]2O[C@H]3[C@H](O)[C@@H](O)[C@@H](O[C@H]4[C@H](O)[C@@H](O)[C@@H](O[C@H]5[C@H](O)[C@@H](O)[C@@H](O[C@H]6[C@H](O)[C@@H](O)[C@@H](O[C@H]7[C@H](O)[C@@H](O)[C@@H](O[C@H]1[C@H](O)[C@H]2O)O[C@@H]7CO)O[C@@H]6CO)O[C@@H]5CO)O[C@@H]4CO)O[C@@H]3CO", "outcome": "inactive"},
      {"smiles": "CC1(C)OC(=O)NC1=O", "outcome": "inactive"},
      {"smiles": "IC(I)I", "outcome": "inactive"},
      {"smiles": "CCOC(=O)C(C)Oc1ccc(Oc2cnc3cc(Cl)ccc3n2)cc1", "note": "(stereo not given)", "outcome": "inactive"},
      {"smiles": "CC(C)(Oc1ccc(Cl)cc1)C(=O)O", "outcome": "inactive"},
      {"smiles": "Cc1ccc(C)c(O)c1", "outcome": "inactive"}
    ]}
  ]
}
